Compound activity as filed in PubChem.
ALOX12 inh: blocks human arachidonate 12S-lipoxygenase | P18054 | purified 12hLO, xylenol orange hydroperoxide absorbance | Potency, µM (doses to about 108 µM), actives largely listed as inhibitors | actives 1.1% (n = 580,000) | AID 1671190
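Purified human 12hLO (150 nM final) in 25 mM Hepes, 0.01% Triton X-100, pH 7.0 was preincubated 15 min at room temperature with compound. Then 40 uM arachidonic acid was added, 30 min. Hydroperoxide was read by Fe-XO absorbance ratio 573/405 nm.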
Sfp PPTase inh: inhibitors of Bacillus subtilis Sfp phosphopantetheinyl transferase; Q9F4F7; Biochemical Sfp PPTase activity, qHTS; Potency, µM, most hits filed as inhibitors; actives 3.5% (n = 310,000); AID 1490;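 note: the enzyme is Sfp with the accession as filed and its product quenches rhodamine fluorescence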
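Step 1, compound plus 15 nM Sfp-PPTase, 15 min, room temperature. Step 2, add rhodamine-CoA (5 uM) and BHQ-2-YbbR (12.5 uM). Step 3, read 525/598 nm fluorescence at 0 and 30 min.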
G9a block: G9a (human) methyltransferase inhibition | actives 8.8% (n = 350,000) | Q96KQ7 | Potency, µM (series often up to 102 µM), most hits filed as inhibitors | G9a H3K9 monomethylation, AlphaScreen, 2 h | AID 504332; note: nearly all actives have a fitted effect of over 75% in size
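Signal arises when biotinylated H3K9 peptide, once monomethylated, bridges streptavidin donor and antibody-captured acceptor beads. Enzyme at 20 nM was preincubated 15 min with test compounds; peptide 500 nM and SAM 20 uM then reacted for 2 h.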
VDR inh: vitamin D3 receptor (human) inhibition | P11473 | VDR-SRC2-3 peptide fluorescence polarization, 2 h | Potency, µM, usual class: inhibitors | actives 0.93% (n = 400,000) | AID 504847
Target sequence (P11473 whole entry, looked up): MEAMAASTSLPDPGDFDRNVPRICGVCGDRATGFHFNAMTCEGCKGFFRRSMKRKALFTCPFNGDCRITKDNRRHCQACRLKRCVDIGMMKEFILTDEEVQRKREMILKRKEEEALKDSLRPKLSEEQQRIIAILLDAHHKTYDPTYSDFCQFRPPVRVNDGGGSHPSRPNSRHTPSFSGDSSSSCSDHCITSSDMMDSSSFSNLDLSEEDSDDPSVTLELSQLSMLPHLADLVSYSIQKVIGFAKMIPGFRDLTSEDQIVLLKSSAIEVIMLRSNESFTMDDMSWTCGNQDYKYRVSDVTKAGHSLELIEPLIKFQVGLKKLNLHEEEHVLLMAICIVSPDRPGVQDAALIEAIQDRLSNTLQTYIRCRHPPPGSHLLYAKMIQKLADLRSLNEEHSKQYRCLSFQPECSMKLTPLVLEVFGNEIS
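Inhibition of the VDR/SRC2-3 peptide interaction is quantified by fluorescence polarization. Compounds (23 nl, pintool) incubate with the reagents for 2 hours at ambient room temperature.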
Glioma ERSR ind: inducers of ER stress response in human glioma cells; U87-MG GRP78 promoter luciferase reporter, 16 h; Potency, µM, hits mostly activators; actives 0.02% (n = 420,000); AID 602332; note: series mostly up to about 76 µM; nearly all actives have a fitted effect of over 35% in size
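Stably transfected U87-MG human glioma cells carrying a GRP78-based luminescent sensor were seeded at 1000 cells/well, pin-dosed with compounds and incubated 16 h. Luciferase reagent was then added, and end-point luminescence was read after 10 min at room temperature.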
Numbers stand for hits; 0 = inactive; ? = inconclusive; - = not tested or not shown; ! = a repeat was not active; [ ] = dose if it differs, or a comment. The full list was thinned out, with hits kept by preference. Calls come from the whole dose curve; as a rule, active = well fitted curve in the direction sought with a large enough effect; inconclusive = small, poorly fitted or top-dose-only effect, or another doubt; inactive = no such curve, though single readings can be large; an effect the other way counts as inactive or inconclusive.

SMILES	ALOX12 inh	Sfp PPTase inh	G9a block	VDR inh	Glioma ERSR ind
Cc1cc(NC(=O)CN2C(=O)/C(=C/c3ccccc3F)SC2=S)no1	0	0	0	0	0
CCOC(=O)c1c(NC(=O)c2c(C)noc2C)sc2c1CCCCC2	-	56µM	0[0.501 µM]	0	0
Fc1cccc(F)c1-c1nc2c(s1)CCc1onc(-c3ccc(Br)cc3)c1-2	14µM	-	-	0	0
NC(=O)Nc1ccc(Oc2ncc(C(F)(F)F)cc2Cl)cc1	0	0	0	0	0
CC1(C)C(=O)Nc2ccccc2N1C(=O)COC(=O)c1ccc(NC(N)=O)cc1	-	-	35.5µM	0	0
CN(C)CCN(CCc1ccccc1)C(=O)Nc1cccnc1	0	-	-	-	-
CC1CCN(C(=S)c2ccc(O)cc2)CC1	0	56.2µM	35.5µM	0	0
COc1ccc(NC(=O)c2cc(-c3ccco3)on2)cc1OC	0	0	50µM	0	0
O=C(COC(=O)c1ccc(S(=O)(=O)NCc2ccco2)cc1)Nc1ccc(Cl)cn1	?	0	50µM	0	0
C=CCNC(=O)c1ccccc1NC(=O)/C=C/c1cccc2ccccc12	0	-	-	-	-
CCN(CC)CCOc1ccc2c(c1)C(=O)c1cc(OCCN(CC)CC)ccc1-2	22.4µM!	0	0[2.33 µM]	0	0
CC(C(=O)Nc1ccccc1C(=O)N1CCOCC1)N(c1ccc(Cl)cc1)S(C)(=O)=O (stereo not drawn)	0	0	0	22.4µM	0
C=CC(C1=CC(=O)C(OC)=CC1=O)c1ccccc1 (stereo not drawn)	-	0	?	8.9µM	0
CCc1ccc(C2CC(=O)N3CN(Cc4ccccc4)CSC3=C2C#N)cc1 (stereo not drawn)	3.2µM	-	-	-	-
CCCOC(=O)c1ccc(Nc2nc(C(=O)OCC)nc3ccccc23)cc1	0	-	-	-	-
COc1ccc(S(=O)(=O)NC(C)C(=O)Nc2ccccc2F)cc1 (stereo not drawn)	0	0	40µM	0	0
O=C(OCc1nnnn1-c1ccccc1)C1(c2ccccc2)CCCC1	0	-	-	-	-
CCN(CC)c1nc2c(S(=O)(=O)c3ccc(C(C)C)cc3)nnn2c2ccsc12	0	-	-	-	-
COc1ccc(Cn2nnnc2C(c2cc3ccc(OC)cc3[nH]c2=O)N2CCC(C)CC2)cc1 (stereo not drawn)	?	39.8µM	?	0	0
O=C(NCCc1noc(-c2ccncc2)n1)c1ccccc1F	28µM	-	-	-	-
N#Cc1c(-c2ccccc2)cc(-c2ccccc2)nc1SCCC(=O)O	0	45µM	-	?	0
COc1ccc2nc([C@H]3CCN(Cc4ccc(F)cc4)C3)[nH]c2c1	0	-	-	-	-
O=C(O)c1sc(Nc2ccccc2)nc1-c1ccccc1	0	-	0	0	0
CCCc1cc(=O)n2[nH]c(NC(=O)c3ccco3)nc2n1	?	0	79µM	0	0
COc1ccc(N2CCN(C(CNC(=O)C(=O)NCC3CCCO3)c3ccco3)CC2)cc1 (stereo not drawn)	0	0	32µM	0	0
SMILES	ALOX12 inh	Sfp PPTase inh	G9a block	VDR inh	Glioma ERSR ind
Cc1ccc(NC(=O)COC(=O)c2ccc(S(=O)(=O)NCc3ccco3)cc2)cc1	0	-	0[12.7 µM]	0	0
COc1ccc(CCNC(=O)c2sc(NC3CC3)nc2C)cc1	0	-	-	-	-
Cn1c(SCC(=O)Nc2c(F)c(F)cc(F)c2F)nc2c(=O)[nH]cnc21	0	-	-	-	-
COCCCNC(=O)CSc1ccccc1C	0	-	-	-	-
CN1CCN(CC(=O)N/N=C\c2c[nH]c3ccccc23)CC1	0	?	16µM	-	-
c1cncc(CNc2ncnc3ccc(-c4cccnc4)cc23)c1	0	79.4µM	0[12.7 µM]	0	0
CCCCc1c(C)nc2ccc(Br)cc2c1SCCC#N	-	0	28µM	-	-
CN(C)S(=O)(=O)c1cccc(NC(=S)Nc2cccc3cnccc23)c1	?	2.51µM	-	?	0
Cc1ccc(CN(C)C(=O)NCc2ccc(S(=O)(=O)N3CCCCC3)cc2)cc1	0	-	-	-	-
CCc1nnc(NS(=O)(=O)c2ccc(N/C=C\C(=O)c3cccc(OC)c3)cc2)s1	?	0	50µM	0	0
CC(=O)Nc1ncc2c(n1)CC(c1ccc(N(C)C)cc1)CC2=O (stereo not drawn)	0	-	-	-	-
CCCc1cc(=O)n2nc(N(C)CC(=O)Nc3cccc(Cl)c3C)sc2n1	0	-	-	-	-
O=C(Nc1ccc2c3c(cccc13)CC2)c1ccc(Cl)cc1	0	-	-	-	-
C[C@@H]1NC(=O)c2cc([N+](=O)[O-])cc(I)c2OCC[C@@H](C(=O)NC(CC(=O)O)C(N)=O)NC(=O)[C@H](CCC(=O)O)NC1=O (stereo partly drawn)	-	0	35.5µM	0	0
CC(C)(C)c1ccc(C(=O)NC(Nc2cccc(Cl)c2)C(Cl)(Cl)Cl)cc1 (stereo not drawn)	0	-	-	-	-
Cc1c(C(=O)N/N=C/c2ccc(-c3ccccc3[N+](=O)[O-])o2)sc(N)c1C#N	?	?	0	?	0
CC1CCCCN1C(=O)CSc1nnc(-c2ccccc2Cl)o1 (stereo not drawn)	0	-	13µM	0	0
CCc1ccc(NS(=O)(=O)c2cc(OC)ccc2OC)cc1	0	0	0	0	0
CC(C)NC(=O)CN1CCN(Cc2cc(=O)c3cccc(Cl)c3[nH]2)CC1	0	-	-	-	-
COC(=O)c1ccccc1NC(=O)COC(=O)CSc1nnc(N)s1	0	0	28.2µM	0	0
Cc1nn(C(C)C(=O)NC2C(=O)N3C(C(=O)O)=C(CSc4nnnn4C)CSC23)cc1Cl (stereo not drawn)	0	79.4µM	?	0	0
